This is a sample that favours compounds with a hit; in the whole collection about 19% have one here.
TDP1 cell noCPT: qHTS for Inhibitors of human tyrosyl-DNA phosphodiesterase 1 (TDP1): qHTS in cells in absence of CPT. DT40 Tdp1-/- hTDP1 cells, no CPT, ATP luminescence, 48 h. Potency, µM (series often up to 46.2 µM), usual class: inhibitors. actives 15% (n = 420,000); note: nearly all actives have a fitted effect of over 55% in size
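Chicken DT40 Tdp1-/- cells stably complemented with human TDP1 were seeded at 400 cells/well with DMSO in place of 20 nM camptothecin. After compound pinning, cells grew at least 48 hr at 37 °C; viability read by CellTiter-Glo luminescence.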
IL-1B inflam inh: blocks inflammasome-driven IL-1 beta release | activity change, % at 57.5 µM | THP-1 LPS/ATP IL-1B secretion, AlphaLISA, 16 h; stronger effect = lower value | actives 4.7% (n = 360,000) | AID 743279; in the data active = activity change below about -50%; inconclusive = mostly about -30% to -49%
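THP-1 cells pretreated 1 hr with compounds (up to 57.5 uM final), then stimulated with LPS (250 ng/mL final) plus ATP (1.25 mM final); secreted IL-1B measured by AlphaLISA after 16 hr, decreased signal indicating inhibition.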
HT1080-NT tox: kills 2HG-producing HT-1080-NT fibrosarcoma cells; HT-1080-NT fibrosarcoma viability, CellTiter-Glo ATP luminescence, 48 h; Potency, µM (doses to about 46.1 µM), usual class: cytotoxic; actives 1.6% (n = 360,000); AID 686970;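 note: NT is the 2HG producing partner of a matched IDH1 knockdown line; nearly all actives have a fitted effect of over 55% in size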
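Read-out is CellTiter-Glo luminescence after 10 minutes at room temperature, following 48 hours' compound treatment of HT-1080-NT cells (750 cells/well, RPMI, 5% FBS, 37 degrees C).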
uPA generation: inhibitors of cell surface uPA generation; actives 0.31% (n = 330,000); cell surface uPA generation assay, qHTS; AID 540303; Potency, µM (highest dose often 38.3 µM), hits mostly inhibitors; active = well fitted inhibition curve with a large enough effect; inconclusive = small, poorly fitted or top-dose-only effect; inactive = no such curve, though single readings can be large or run the other way; tested in mouse RAW 264.7 cells; note: nearly all actives have a fitted effect of over 55% in size
TDP1 cell CPT: growth inhibition of DT40 Tdp1-/-;hTDP1 cells with camptothecin (screen for TDP1 inhibitors). chicken DT40 Tdp1-/-;hTDP1 cells + 20 nM CPT, ATP luminescence, 48 h. Potency, µM (highest dose often 46.2 µM), usual class: inhibitors. AID 686979. actives 12% (n = 420,000); note: nearly all actives have a fitted effect of over 55% in size
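Chicken DT40 Tdp1-/- cells stably complemented with human TDP1 were seeded at 400 cells/well in medium containing 20 nM camptothecin, exposed to pin-transferred compounds, and grown at 37 °C for at least 48 hr. Viability was read as ATP luminescence.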
HT1080 IDH1KD tx: HT-1080 IDH1 knockdown cell toxicity (counter line); Potency, µM (titrated, usually from 46.1 µM), usual class: cytotoxic; AID 686971; actives 2% (n = 360,000); HT-1080 IDH1 knockdown viability, ATP luminescence, 48 h
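Using the IDH1-knockdown HT-1080 line run in the same batch and compound series as the NT line, viability after 48 h at 37 °C was determined by CellTiter-Glo luminescence and expressed as % activity.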
Large screens that a line does not name were inactive. Unless noted, calls come from the whole dose curve; as a rule, active = well fitted curve in the direction sought with a large enough effect; inconclusive = small, poorly fitted or top-dose-only effect, or another doubt; inactive = no such curve, though single readings can be large; an effect the other way counts as inactive or inconclusive.

COCCNC(=O)C(OC(=O)c1ccco1)c1ccccc1F (centres undefined)	TDP1 cell CPT inconclusive
CCNc1ncc2nc(C)c(=O)n(C[C@H]3CCCO3)c2n1	TDP1 cell CPT inconclusive (no result: IL-1B inflam inh, HT1080-NT tox, uPA generation, HT1080 IDH1KD tx)
O=C(Nc1nccs1)C(Br)C(Br)c1ccccc1 (centres undefined)	TDP1 cell noCPT 21µM, IL-1B inflam inh -86, TDP1 cell CPT 10µM, HT1080 IDH1KD tx inconclusive
Cc1ccccc1C(=O)Nc1ccc(S(=O)(=O)NCC2CCCO2)cc1 (centres undefined)	TDP1 cell noCPT 13µM, TDP1 cell CPT 10.3µM (no result: uPA generation)
CCn1c(=O)c2sccc2n2c(CCCC(=O)Nc3ccc(Oc4ccccc4)cc3)nnc12	TDP1 cell noCPT 15µM, TDP1 cell CPT inconclusive (no result: IL-1B inflam inh, HT1080-NT tox, uPA generation, HT1080 IDH1KD tx)
Nc1c(C(=O)Nc2nc3ccccc3s2)sc2nc(-c3cccs3)ccc12	TDP1 cell noCPT 20.6µM, IL-1B inflam inh -113.9, HT1080-NT tox inconclusive, TDP1 cell CPT 11.6µM, HT1080 IDH1KD tx 18.4µM
CN(C)C(=O)c1ccc(-c2cc(NCc3ccccc3)ncn2)cc1	none (no result: IL-1B inflam inh, HT1080-NT tox, uPA generation, HT1080 IDH1KD tx)
Nc1cc(=O)[nH]c(SCC(=O)NC2CCCCCCC2)n1	none
CSc1nc(C(=O)NCc2nc(-c3cccc(NC(=O)c4ccccn4)c3)oc2C)cs1	TDP1 cell noCPT inconclusive (no result: IL-1B inflam inh, HT1080-NT tox, uPA generation, HT1080 IDH1KD tx)
CCOc1ccc(NS(=O)(=O)c2ccc(C(=O)NCc3ccncc3)cc2)cc1	TDP1 cell noCPT 13µM, TDP1 cell CPT inconclusive
CCOC(=O)C1=CC[C@@H](c2ccccc2)N(S(=O)(=O)c2ccc(C)cc2)[C@H]1c1ccccc1C	TDP1 cell noCPT 9.2µM, TDP1 cell CPT 13µM (no result: uPA generation)
CC1CCN(S(=O)(=O)c2ccc(NC(=O)CNC3CCCCC3)cc2)CC1	TDP1 cell noCPT inconclusive, IL-1B inflam inh -87, TDP1 cell CPT inconclusive
COCCNC(=O)C1CCCN(C(=O)c2sc(-c3ccccc3)nc2C)CC1 (centres undefined)	none (no result: uPA generation)
CCOc1ccc(NC(=O)Cn2nnc(C(=O)NCCc3ccccc3)c2N)cc1	none (no result: IL-1B inflam inh, HT1080-NT tox, uPA generation, HT1080 IDH1KD tx)
COc1ccc(NC(=S)NCCC(c2ccccc2)c2ccccc2)c(OC)c1	TDP1 cell noCPT 15.8µM, TDP1 cell CPT 17.8µM, HT1080 IDH1KD tx 22.4µM
O=C(O)C1CCC(N2C(=O)c3cccc([N+](=O)[O-])c3C2=O)CC1 (centres undefined)	none
CSc1ccc(-c2ccc3c(c2)c(Sc2ccccc2)c(-c2ccccc2)n3C)cc1	none (no result: uPA generation)
O=C(CC12CC3CC(CC(C3)C1)C2)NCc1ccc(F)cc1	TDP1 cell noCPT inconclusive, TDP1 cell CPT inconclusive
CCOC(=O)C1(CCOc2ccccc2)CCN(Cc2ccc(OCCO)cc2)CC1	TDP1 cell noCPT inconclusive, IL-1B inflam inh inconclusive, TDP1 cell CPT inconclusive, HT1080 IDH1KD tx inconclusive
CC1CC2=C(NC(=S)NC2c2cccc(F)c2)/C(=C/c2cccc(F)c2)C1 (centres undefined)	TDP1 cell noCPT 16µM, IL-1B inflam inh -64, TDP1 cell CPT inconclusive, HT1080 IDH1KD tx inconclusive
Clc1ccccc1Nc1nc(NCC2CC2)nc2ccsc12	TDP1 cell noCPT 20.6µM, HT1080-NT tox inconclusive, TDP1 cell CPT 20.6µM (no result: uPA generation)
CC(C(=O)NCc1ccco1)n1nc(-c2ccccc2)c2cc(Cl)ccc21 (centres undefined)	TDP1 cell CPT inconclusive
O=C(NCCCN1CCOCC1)c1ccc2nc(Cc3ccccc3F)oc2c1	none
O=c1[nH]c(CSc2ncnc3sc(-c4ccccc4)cc23)nc2ccccc12	TDP1 cell noCPT 13µM, TDP1 cell CPT 16.4µM
Cc1ccc(OCc2cc(C(=O)NCc3cc(F)ccc3C)no2)cn1	TDP1 cell noCPT inconclusive, TDP1 cell CPT 16µM
Cc1ccc(-c2nc3ccc(Br)cn3c2Cc2ccccc2)cc1	TDP1 cell noCPT inconclusive, TDP1 cell CPT 14.6µM, HT1080 IDH1KD tx inconclusive (no result: uPA generation)
CCC(CO)Oc1cc(NC(=O)c2ccc(OC)cc2)c2ncn(C(C)C)c2c1 (centres undefined)	TDP1 cell noCPT inconclusive, TDP1 cell CPT 18µM
Cc1ccc2[nH]c(=O)c3cc(C(=O)N(C)c4ccc(C)c(C)c4)sc3c2c1	TDP1 cell noCPT 10µM, uPA generation inconclusive, TDP1 cell CPT 10µM
CCOC(=O)c1c(C)[nH]c(C)c1C(=O)CSc1nc2ccccc2c(=O)n1-c1ccc(Cl)cc1	TDP1 cell noCPT 18µM, TDP1 cell CPT 16µM, HT1080 IDH1KD tx inconclusive
C=C1C2CC[C@@]3(C)C(c4ccoc4)OC(=O)C[C@@]13OC1CC(OC(C)=O)C(C)(C)C(CC(=O)OC)[C@@]12C (some centres undefined)	TDP1 cell noCPT 12µM, TDP1 cell CPT 13µM (no result: IL-1B inflam inh, HT1080-NT tox, uPA generation, HT1080 IDH1KD tx)
O=C(NCC1CCCO1)C(c1ccc(F)cc1)N(C(=O)Cn1nnc(-c2ccc(F)cc2)n1)c1cccc(O)c1 (centres undefined)	TDP1 cell noCPT 9.2µM, TDP1 cell CPT inconclusive
Cc1ccc(CNC(=O)C2CCN(C(=O)c3ccc(-n4ccc5ccccc54)s3)CC2)cc1	TDP1 cell noCPT inconclusive (no result: IL-1B inflam inh, HT1080-NT tox, uPA generation, HT1080 IDH1KD tx)
O=C(NCC1CC1)c1cccc2c1C(=O)c1ccc(-c3ccc(OC(F)(F)F)cc3)cc1S2(=O)=O	TDP1 cell noCPT 23.1µM, TDP1 cell CPT 13µM
Cc1csc(=O)n1CCC(=O)OCC(=O)c1c(N)n(CC(C)C)c(=O)n(C)c1=O	TDP1 cell noCPT 15µM, TDP1 cell CPT 18µM
Cc1cnc(C(=O)OC(C(=O)c2c[nH]c3ccccc23)c2ccccc2)cn1 (centres undefined)	none
O=C(Nc1nnc(-c2ccco2)o1)c1ccc(Cl)cc1	TDP1 cell noCPT 13µM, HT1080-NT tox inconclusive, TDP1 cell CPT inconclusive, HT1080 IDH1KD tx inconclusive
COc1ccc(C(C)(NC(C)=O)c2nc(-c3cc(F)cc(F)c3)cs2)cc1 (centres undefined)	TDP1 cell noCPT 20.6µM, TDP1 cell CPT 16.4µM (no result: uPA generation)
